Only some compounds are listed: those with a hit (about 8.5% of all), similar ones and a draw of the others.
Sfp PPTase inh: qHTS Assay for Inhibitors of Bacillus subtilis Sfp phosphopantetheinyl transferase (PPTase). Biochemical Sfp PPTase activity, qHTS. Potency, µM, inactives show largest response in the series, negative = inhibition, actives largely listed as inhibitors. 310,000 tested, 3.5% active. AID 1490, 2009;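 further: the enzyme is Sfp with the accession as filed and its product quenches rhodamine fluorescence; potency means the concentration at half of the fitted maximal effect; 0% = enzyme reaction without inhibitor and -100% = no enzyme wells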
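Compounds were incubated with enzyme (final 15 nM) for 15 min at room temperature before substrate addition started the reaction. Fluorescence at 525 nm excitation, 598 nm emission was recorded immediately and after 30 minutes.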
NPSR antag: qHTS Assay for Antagonists of the Neuropeptide S Receptor: cAMP Signal Transduction | CHO-NPSR cells, cAMP TR-FRET, antagonist mode | Potency, µM (highest dose often 38.3 µM), without a hit: top-dose activity change, negative = inhibition, hits mostly inhibitors | 220,000 tested, 1% active | AID 1461, 2008; further: potency means the concentration at half of the fitted maximal effect; nearly all actives have a fitted effect of over 50% in size
JMJD2E inh: qHTS Assay for Inhibitors of Human Jumonji Domain Containing 2E (JMJD2E). JMJD2E catalytic domain, FDH-coupled NADH fluorescence (FDH is formaldehyde dehydrogenase). Potency, µM (highest dose often 57.1 µM), inactives show top-dose activity change, negative = inhibition, hits mostly inhibitors. 230,000 tested, 1.6% active. AID 2147, 2009; active means well fitted inhibition curve with a large enough effect, not every such curve was filed as active; inconclusive means small, poorly fitted or top-dose-only effect, or another doubt; inactive means no such curve, though single readings can be large or run the other way;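 further: potency means the concentration at half of the fitted maximal effect; 0% = wells with enzyme and -100% = buffer wells without enzyme; nearly all actives have a fitted effect of over 50% in size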
Target sequence (B2RXH2 1-337 limits assumed): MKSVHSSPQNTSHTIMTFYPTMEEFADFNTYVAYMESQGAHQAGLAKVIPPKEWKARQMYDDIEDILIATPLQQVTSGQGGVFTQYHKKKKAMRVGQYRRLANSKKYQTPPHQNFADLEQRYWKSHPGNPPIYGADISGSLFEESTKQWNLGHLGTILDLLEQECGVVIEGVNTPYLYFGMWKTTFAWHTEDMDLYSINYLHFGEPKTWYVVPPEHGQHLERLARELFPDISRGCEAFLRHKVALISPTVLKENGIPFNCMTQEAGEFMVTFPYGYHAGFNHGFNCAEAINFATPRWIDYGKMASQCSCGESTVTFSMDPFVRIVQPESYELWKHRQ
ALDH1A1 inh: qHTS Assay for Inhibitors of Aldehyde Dehydrogenase 1 (ALDH1A1); Aldehyde dehydrogenase 1A1 (Homo sapiens), P00352; Purified ALDH1A1, NADH fluorescence, propionaldehyde substrate; Potency, µM (titrated, usually from 75.3 µM), for the others: at the highest dose activity, negative = inhibition, usual class: inhibitors; 220,000 tested, 7.3% active; active means well fitted inhibition curve with a large enough effect, not every such curve was filed as active; inconclusive means small, poorly fitted or top-dose-only effect, or another doubt; inactive means no such curve, though single readings can be large or run the other way;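 further: potency means the concentration at half of the fitted maximal effect; plate controls were no enzyme wells and a reference inhibitor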
FBPA coupling cs: qHTS Assay for Inhibitors of Fructose-1,6-bisphosphate Aldolase from Giardia Lamblia: Coupling assay counterscreen. AID 2472, 2010. activity change, negative = inhibition, % at 58.2 µM, hits read low. coupling enzyme system counterscreen, AmpLite Red fluorescence. 290,000 tested, 0.67% active; in the data active means activity change below about -30%
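Counterscreen of the coupled detection system alone, without aldolase: glyceraldehyde-3-phosphate coupling enzymes plus AmpLite Red readout. Compounds at 57.5 uM final, 10 min RT preincubation, 20 min RT reaction, fluorescence 525/598 nm.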
RGS12 GoLoco inh: qHTS Assay for Inhibitors of RGS12 GoLoco Motif Activity (Red Fluorophore); 230,000 tested, 0.44% active; AID 880, 2007; Gai1:RGS12 GoLoco peptide FP, rhodamine, 10 min; Guanine nucleotide-binding protein G(i) subunit alpha-1 (Homo sapiens), P63096; Potency, µM (series often up to 61.6 µM), for inactives: at the highest dose activity, negative = inhibition, most hits filed as inhibitors; active means well fitted inhibition curve with a large enough effect, not every such curve was filed as active; inactive means no such curve, though single readings can be large or run the other way; further: potency means the concentration at half of the fitted maximal effect; nearly all actives have a fitted effect of over 30% in size
Target sequence (P63096 whole entry, looked up): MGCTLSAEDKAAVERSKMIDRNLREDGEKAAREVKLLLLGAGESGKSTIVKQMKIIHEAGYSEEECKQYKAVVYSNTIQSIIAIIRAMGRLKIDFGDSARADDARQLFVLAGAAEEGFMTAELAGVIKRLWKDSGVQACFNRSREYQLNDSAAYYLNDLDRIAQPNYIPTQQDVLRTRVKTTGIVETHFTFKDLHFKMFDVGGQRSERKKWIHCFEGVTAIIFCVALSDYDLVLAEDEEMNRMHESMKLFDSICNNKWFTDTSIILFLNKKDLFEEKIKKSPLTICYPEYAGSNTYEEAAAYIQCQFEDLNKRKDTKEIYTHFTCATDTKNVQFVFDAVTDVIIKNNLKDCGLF
Starred values were filed as active, the others as inactive; ? = inconclusive; . = no result given; [ ] = remark or other dose. Unless noted, the call rests on the fitted dose curve; in most records, active means well fitted curve in the direction sought with a large enough effect; inconclusive means small, poorly fitted or top-dose-only effect, or another doubt; inactive means no such curve, though single readings can be large; an effect the other way counts as inactive or inconclusive. Unless noted, on the % scale 0 is the no-effect control and ±100 the full control effect.

SMILES	Sfp PPTase inh	NPSR antag	JMJD2E inh	ALDH1A1 inh	FBPA coupling cs	RGS12 GoLoco inh
CC(CCc1ccccc1)NC(=O)C1CCN(C(=O)c2sccc2-n2cccc2)CC1 (configuration not stated)	-7%	-14%[46.1 µM]	6%	0.35µM*	2	12%
Fc1ccc(CSc2nnc(-c3cnccn3)n2Cc2ccco2)cc1	-16%	-19%[46.1 µM]	9%	5%	0	-15%
Cc1oc2c(c1C(=O)NCc1cccnc1)C(=O)c1ccccc1C2=O	0%	?	?	-1%	-26	2%
CCN(CC)c1ccc(/C=N/N2CCOCC2)c(O)c1	-13%	-14%	?	?	1	60%
COc1ccc2cc(-c3cc(C(=O)OCC(=O)NC4CCS(=O)(=O)C4)c4ccccc4n3)ccc2c1 (configuration not stated)	?	-46%	4%	?	-12	-9%
O=C(/C=C/c1ccco1)Nc1ccccc1C(=O)O	18µM*	-39%	?	-17%	-12	-5%
Cc1ccc2[nH]c(=O)c(-c3nc4cc(C)ccn4c3NCc3ccco3)cc2c1	?	-12%[46.1 µM]	3.2µM*	5%	0	8%
Nc1c(N=Nc2ccc(-c3ccc(N=Nc4cc(S(=O)(=O)O)c5ccccc5c4N)cc3)cc2)cc(S(=O)(=O)O)c2ccccc12	45µM*	.	.	25µM*	-12	238%
CCCCC/C=C\C/C=C\C/C=C\C/C=C\CCCC(=O)C(F)(F)F	28µM*	.	.	20µM*	-10	-7%
COc1ccc2nc3oc(C(=O)N4CCN(c5cccc(Cl)c5)CC4)cc3cc2c1	11µM*	-16%[46.1 µM]	-29%	178%	-10	4%
O=C(CSc1nc2c(sc3ccccc32)c(=O)n1-c1ccccc1)NCc1ccco1	-16%	-37%	-5%	11µM*	4	15%
CC(=O)NC(NC(=S)Nc1ccc(N=Nc2ccccc2)cc1)C(Cl)(Cl)Cl (configuration not stated)	23%	-24%[46.1 µM]	-2%	13µM*	-7	-5%
CCCCNS(=O)(=O)c1cccc(S(=O)(=O)N2CCCC2)c1	8%	-9%[46.1 µM]	3%	14µM*	1	1%
Cc1cc(C)cc(N2C(=O)CC(Sc3ccccc3C(=O)O)C2=O)c1 (configuration not stated)	56µM*	-15%	0%	.	7	0%
CCOc1ccc(/C=N/Nc2nc(=O)[nH]nc2C)cc1OC	25µM*	-9%	-12%	-2%	-1	5%
CC(C)=Cc1oc2ccc([N+](=O)[O-])cc2c1N1CC(C)OC(C)C1 (configuration not stated)	-9%	-46%	-4%	-11%	4	5%
CCOc1ccc(S(=O)(=O)NCC2CCCO2)c2ccccc12 (configuration not stated)	15%	.	.	.	0	.
Nc1c(C(=O)OCC2CCCO2)c2nc3ccccc3nc2n1-c1ccc2c(c1)OCCO2 (configuration not stated)	?	-29%[46.1 µM]	?	?	-37*	10%
Cc1cc(S(=O)(=O)N2CCCC(N(C)CCc3ccccn3)C2)c(C)cc1Cl (configuration not stated)	-10%	.	.	.	.	.
Cc1cc(C)n2c(SCC(=O)Nc3ccc(F)cc3)nnc2n1	16µM*	-18%	-6%	14µM*	1	-2%
COc1ccccc1S(=O)(=O)CC(O)COc1ccc(F)cc1Cl (configuration not stated)	0%	-11%	-5%	6%	1	3%
Cc1cccc(OCC(O)Cn2c(N3CCCCC3)nc3c2c(=O)n(C)c(=O)n3C)c1 (configuration not stated)	9%	.	.	.	2	.
COCCNC(=O)C(=O)NNC(=O)c1ccccc1OC	79µM*	-19%	3%	9%	0	-14%
CC[C@@]1(O)C[C@H](O[C@H]2C[C@@H](N(C)C)[C@@H](O[C@H]3C[C@@H](O)[C@@H](O[C@H]4CCC(=O)[C@@H](C)O4)[C@@H](C)O3)[C@@H](C)O2)c2c(cc3c(c2O)C(=O)c2c(O)cccc2C3=O)[C@H]1C(=O)OC	-23%	.	.	.	.	.
Cc1nc(NC(=O)C2CCCCC2C(=O)O)sc1C (configuration not stated)	23%	.	.	.	4	.
SMILES	Sfp PPTase inh	NPSR antag	JMJD2E inh	ALDH1A1 inh	FBPA coupling cs	RGS12 GoLoco inh
O=C(Nc1ccc2c(c1)ncn2-c1ccccc1)c1ccco1	32µM*	-16%[46.1 µM]	-3%	?	-1	0%
N#C/C(=C\c1ccc(OCC(N)=O)cc1)c1ccccc1	3%	-4%	?	?	0	0%
CCOC(=O)CCNC(=O)N1CCCC(CNS(=O)(=O)c2cccs2)C1 (configuration not stated)	-6%	-10%	-9%	?	-2	13%
CCCOCC(C)O (configuration not stated)	.	.	.	-4%	.	-19%
Cc1ccccc1Nc1cc2ccccc2c(=O)[nH]1	-16%	-14%[46.1 µM]	?	?	-43*	-11%
CCOc1ccc(-n2c(C)nc(O)c2N=Nc2ccccc2)cc1	-3%	7%	3%	-17%	2	0%
NCCCCNS(=O)(=O)c1cccc2c(Cl)cccc12	.	?	6%	-8%	.	4%
C/C(=N/NC(=O)CNC(=O)c1ccccn1)c1ccccc1	?	10%	0%	14µM*	2	3%
O=C1NC(=S)N/C1=C/c1cc([N+](=O)[O-])ccc1N1CCOCC1	-5%	-10%	-2%	25µM*	3	92%
O=C(CSc1nc2ccccc2c(=O)n1Cc1ccco1)c1ccc(F)cc1	32µM*	9%[7.67 µM]	-14%	11µM*	0	11%
COc1ccccc1C(=O)Nc1ccnn1C1CCN(Cc2cnn(C)c2C)CC1	-3%	.	.	.	0	.
Cc1cc(C(=S)N2CCOCC2)c(C)n1-c1ccc(F)cc1	?	-4%	11%	2.8µM*	1	10%
CN(C)S(=O)(=O)c1cccc(C(=O)NCCOC(=O)c2cc(F)c(F)cc2Cl)c1	4%	.	.	.	-1	.
Cc1[nH]nc2c1C(c1ccc(F)cc1)C(C#N)=C(N)O2 (configuration not stated)	13%	-6%[46.1 µM]	-7%	?	5	9%
